Drawing on PubChem BioAssay AID460 (PCMD, 2006), this text covers inhibition for 98 molecules.

About 100 (0.17%) of roughly 58,000 compounds were called active. What follows is part of a selection rich in actives, with near analogues and random picks from the rest. Unmarked numbers belong to inactive results. No stated cut-off is given here; in the data, active means inhibition above about 45%; inactive means the rest.

As usually defined, the inhibition is the change of the read-out against control, counted positive when it falls.

The target in this assay is Procathepsin L (Homo sapiens) (UniProt P07711). The experiment in a line: blockers of CTSL protease activity – biochemical (AID 460).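 Further: 0% = enzyme with no compound and 100% = no enzyme blank.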 The settings on record: purified cathepsin L, fluorogenic substrate, fluorescence; hits give high values;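 tested at 10 µM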.
Chain of Procathepsin L (Homo sapiens) (P07711 114-288 limits assumed): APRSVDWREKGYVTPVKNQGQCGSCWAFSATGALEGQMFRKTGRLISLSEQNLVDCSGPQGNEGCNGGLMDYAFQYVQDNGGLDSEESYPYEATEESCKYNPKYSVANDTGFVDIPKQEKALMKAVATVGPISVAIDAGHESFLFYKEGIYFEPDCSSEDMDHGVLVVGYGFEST
Chain of Procathepsin L (Homo sapiens) (P07711 292-333 limits assumed): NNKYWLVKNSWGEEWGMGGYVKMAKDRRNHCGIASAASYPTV
On to `CN(C(=O)c1ccno1)c1nnc(-c2cccnc2)s1`, for which the inhibition was -4.38%. For `Cc1cc(C)cc(NC(=O)N2CCC(NC(=O)c3ccc(F)cc3)CC2)c1`, the inhibition was 15.2%.

Regarding `c1ccc(-c2cn3cccnc3n2)cc1`, the inhibition was -283%.

As for `CCOc1cc(/C=N/O)cc(Br)c1OC`, the inhibition was 2.18%.

As for `CCOC(=O)C1(C(F)(F)F)N=C(N(C)C)OC(N(C)C)=N1`, the inhibition was -0.15%. Regarding `CCCOc1ccc(CN(CCO)CCO)cc1C(=O)OC`, the inhibition was 8.62%. For the molecule `CCn1c2c(c3ccc(OC)cc31)CCCC2=O`, the inhibition was -5.8%.

Take `COc1ccccc1N1CCN(C(=O)c2cc(-c3ccc(Cl)c(Cl)c3)on2)CC1`: the inhibition was 1.59%.

For the molecule `CC(C)c1ccc(NS(=O)(=O)c2cn(C)c(=O)n(C)c2=O)cc1`, the inhibition was 12.5%. In the case of `CCCCC(CC)C(=O)Nc1ccc(Cl)cn1` (stereo not drawn) it was 1.2%; in that of `N#Cc1c(NC(=O)CCCN2C(=O)c3ccccc3C2=O)oc(-c2ccccc2)c1-c1ccccc1`, 4.96%. To `CCN(CC(=O)Nc1ccc2c(c1)OCCO2)Cc1cc(=O)oc2cc(C)c(C)cc12` belongs 0.7%; to `Cc1cc(NC(=O)CCC2COc3ccccc3O2)no1` (stereo not drawn), 0.43%. In the case of `Cc1ccc2nc3n(c(=O)c2c1)CCC3` it was 14.4%; in that of `Cc1ccc(C2CC(=O)NC(SCC(=O)OCc3ccccc3)=C2C#N)o1` (stereo not drawn), 1.51%; in that of `CCOc1cccc(C(=O)Nc2cccnc2)c1`, -6.37%.

With `N#Cc1c(N)n(CCOC(=O)c2ccc(Cl)cc2)c2nc3ccccc3nc12`, the inhibition is -4.03%. Regarding `CC(=O)Nc1nc(C)c(Cc2ccccc2)c(=O)[nH]1`, the inhibition is -7.6%. To `Cc1ccc(OCC(O)CN2CCN(CC(O)COc3ccc(C)cc3Cl)CC2)c(Cl)c1` (stereo not drawn) belongs 24.6%. To `Cc1cccn2c(=O)c3cc(C#N)c(=O)n(CCCN4CCOCC4)c3nc12` belongs -56.6%; to `COC(=O)c1ccc(CN(c2ccccc2OC)S(=O)(=O)c2cccs2)o1`, 14%. To `O=c1cc(O)nc(SCc2ccccc2Cl)[nH]1` belongs -2.97%; to `CCCCOc1ccc(-c2ncc(C(=O)OCC)c(N)n2)cc1`, 4.53%; to `COC(=O)c1c(NC(=O)c2cccs2)sc2c1CCCC2`, -9.15%.

For `CCOC(=O)N1CCN(C(=O)CN(C2CCCCC2)S(C)(=O)=O)CC1`, the inhibition was -8.17%. To `Cc1cccc(N2C(=O)SC(N(CC(=O)O)c3cccc(C)c3)C2=O)c1` (stereo not drawn) belongs 18.4%. To `c1ccc(-n2ncc3c2ncn2c(C4CCCCC4)nnc32)cc1` belongs 1.98%; to `Fc1c(F)c(C(F)(F)F)c(F)c(F)c1N1CCN(c2ccc3nnc(C(F)(F)F)n3n2)CC1`, -17%.

As for `CCn1c(CSc2nncn2-c2ccc(OC)cc2)nc2cc(S(=O)(=O)N(C)C)ccc21`, the inhibition was 15%. To `Cc1ccc(C(=O)Nc2ccc3c(c2)OCO3)cc1S(=O)(=O)N1CCCCC1` belongs 41.8%; to `c1ccc(-c2noc(-c3cccs3)n2)nc1`, 0.38%; to `CSc1cccc(NC(=O)C2CCCN2S(=O)(=O)c2ccc3c(c2)CCC(=O)N3)c1` (stereo not drawn), 7.66%.

Regarding `Nc1ccc(SCCN2C(=O)c3ccccc3C2=O)cc1`, the inhibition was 7.88%. `CCn1c(-c2cc(OC)ccc2OC)csc1=Nc1c(C)n(C)n(-c2ccccc2)c1=O`: the inhibition is -2.42%.

As for `CC(=O)N1C(=O)C2(Nc3ccccc3N2)c2ccccc21`, the inhibition was 1.65%. In the case of `COc1cc(C2C(C#N)=C(C)NC3=C2C(=O)CC(C)(C)C3)ccc1O` (stereo not drawn) it was 4.18%; in that of `Cc1cc(NC(=O)c2cnn3cccnc23)n(-c2ccccc2)n1`, 1.38%. As for `COc1ccc(CCN=C2SCC(=O)N2C)cc1OC`, the inhibition was 11.7%.

Regarding `CCOC(=O)C1CCc2nc3ccccc3c(=O)n21` (stereo not drawn), the inhibition is 17.4%. Consider `O=C(Nn1cc(C(=O)N2CCN(c3ccccc3F)CC2)c2ccccc2c1=O)c1cnccn1`, for which the inhibition was -5.99%.

As to `C=CCNC(=O)c1ccc(C)c(Br)c1`, the inhibition is 21.6%. Take `CCCOC(=O)CC1C(=O)NCCN1Cc1ccc(F)cc1` (stereo not drawn): the inhibition was -5.6%. To `CC(=O)Nc1ccc(S(=O)(=O)N2CCN(C3CCCCCCC3)CC2)cc1` belongs 7.05%. To `CCOc1ccc(C(=O)Nc2ccncc2)cc1` belongs 21.4%; to `c1ccc(CSc2nnc(-c3ccco3)c(-c3ccco3)n2)cc1`, 10.8%. In the case of `CCOc1cccc(-c2nn3c(-c4ccccn4)nnc3s2)c1` it was 20.7%. In the case of `COC(=O)C1C(=O)CC(C)(O)C(C(=O)OC)C1c1ccc2c(c1)OCO2` (stereo not drawn), the inhibition is 11.2%. To `CCn1c(SCC(=O)Nc2nc3ccc(OC)cc3s2)nnc1-c1ccoc1C` belongs 19.9%. On to `CC(C)n1c(C(O)c2ccccc2)nc2ccccc21` (stereo not drawn), for which the inhibition is 2.15%. Consider `O=C(c1ccccc1)c1ccc2nc(N3CCCCC3)c3nncn3c2c1`, for which the inhibition was -3.17%. To `Cc1c(C(=O)N2CC(C)OC(C)C2)sc2nc(-c3ccccc3)cn12` (stereo not drawn) belongs 23%. To `CCN(CC)CCCNC(=O)c1cc(-c2cccc(Cl)c2)on1` belongs 10.3%; to `CN(C(=O)C1CCOC1)c1nnc(-c2cccnc2)s1` (stereo not drawn), 49.5% (active). In the case of `O=C(c1ccc2c(c1)N(Cc1ccc(F)cc1)C(=O)CS2)N1CCOCC1` it was -0.56%; in that of `COc1ccc(S(=O)(=O)Nc2ccc3c(c2)OCO3)cc1Cl`, 3.1%; in that of `CCOCCOC(=O)C1=C(C)N(C)C(=O)NC1c1ccccc1F` (stereo not drawn), -0.79%. On to `Fc1ccc2[nH]c3c(N4CCN(Cc5ccc6c(c5)OCO6)CC4)ncnc3c2c1`, for which the inhibition was -9.64%. As for `COc1ccc(-c2nnn(Cc3nc(N)nc(N4CCCCC4)n3)n2)cc1`, the inhibition is -3.62%. In the case of `CCOC(=O)c1ccc(NC(=O)CSc2nnc(COc3ccccc3OC)n2C)cc1` it was -5.46%.

For the molecule `COc1ccc(CN2CN(C(C)C)CSC2=S)cc1`, the inhibition was 17%. As for `COCc1cc(C)nc(SCC(=O)Nc2cccc(C)c2)c1C#N`, the inhibition is 10.9%.

Regarding `COc1cc(-c2nn3c(-c4cccc(C)c4)nnc3s2)cc(OC)c1OC`, the inhibition is 0.7%.

Turning to `Cn1c(=O)c2cn(-c3cccc4ccccc34)cc2n(C)c1=O`, the inhibition was 6.9%. For the molecule `Cc1ccc(S(=O)(=O)n2nc(OC(=O)C(C)(C)C)cc2N)cc1`, the inhibition is 9.62%. Turning to `CC(C)CCNC(=O)C1CCCN(S(=O)(=O)c2ccc(F)cc2)C1` (stereo not drawn), the inhibition is 9.49%. As for `CCn1cc(C(=O)NCc2ccc(OC)cc2OC)c(=O)c2ccc(C)nc21`, the inhibition is -0.88%.

As to `O=C(O)C1CC=CCC1C(=O)NCCc1ccccc1` (stereo not drawn), the inhibition is -8.83%. For `N#Cc1c2c(c(N3CCN(CCO)CC3)n3c1nc1ccccc13)CCCC2`, the inhibition is 10.1%. To `Cc1ccc(S(=O)(=O)C2(S(=O)(=O)c3ccc(C)cc3)CCCC2)cc1` belongs -3.77%; to `COc1ccc(OCCCON2C(=O)c3ccccc3C2=O)cc1`, -4.83%.

As for `COc1ccc(NC(=O)CN2CCN(S(=O)(=O)c3ccc(F)cc3)CC2)cc1Cl`, the inhibition was 20.1%.

For the molecule `COc1ccccc1-c1cc(C(=O)N2CCCCC2)no1`, the inhibition is -3.35%.

With `O=C(NC12CC3CC(CC(C3)C1)C2)N1CCCC(CO)C1` (stereo not drawn), the inhibition was 2.74%. In the case of `COc1ccc(Br)cc1/C=N/n1c(C)nnc1C` it was 12.8%; in that of `Cc1ccccc1-c1ccc(Nc2ccc(C(=O)N3CCOCC3)cc2)nn1`, -0.35%; in that of `Cc1nnc(SCC(=O)N(C(C)C)C(C)C)nc1C`, 6.66%. To `C=CCn1c2ccccc2c2nnc(SC(CC)C(=O)Nc3nc(C)c(C(=O)OCC)s3)nc21` (stereo not drawn) belongs -6.76%; to `CC(=O)N=c1ncn(CC(COC(C)=O)OC(C)=O)c2nc[nH]c12` (stereo not drawn), -1.89%. For the molecule `CCOC(=O)c1[nH]c2ccc(C)cc2c1N=C(C)N(C)C`, the inhibition is 0.54%. As to `O=C(/C(=N\O)n1cncn1)c1ccc(Br)cc1Br`, the inhibition was 5.57%. Regarding `Cc1ccc(-n2nc3c(c2NC(=O)c2ccc4c(c2)OCO4)CSC3)c(C)c1`, the inhibition is -0.76%. To `CCOC(=O)C(CCOc1cccc(CC)c1)C(=O)OCC` belongs 20.3%; to `CCOC(=O)c1cc2c(n(-c3ccc(C)cc3)c1=O)CCCC2=O`, -1.99%; to `Cn1c(/C(C#N)=C2/CCCCCN2)nc2ccccc21`, -2.23%. `COC(=O)C(C)C1Sc2ccccc2NC1=O` (stereo not drawn): the inhibition is -1.59%. On to `CCCC(C(=O)NCc1ccco1)N(C(=O)CNS(=O)(=O)c1ccccc1)C1CCCC1` (stereo not drawn), for which the inhibition was 10.1%. In the case of `Cc1c(C)c2cc3c4c(oc3c(C)c2oc1=O)CCCC4` it was 2.98%. In the case of `COCCn1c(=O)[nH]c2cc(C(=O)NCc3cccnc3)ccc2c1=O` it was 1.59%.

`CCCC1CC(C)(C(=O)Cn2[nH]c(=O)ccc2=O)OC1=O` (stereo not drawn): the inhibition is 3.89%.

In the case of `COc1ccc(C(=O)NCCc2ccc(S(N)(=O)=O)cc2)cc1OC`, the inhibition was 15.1%. In the case of `CCOc1cccc(=O)c2c(C)n(CC3CCCO3)c(C)c12` (stereo not drawn) it was -0.25%; in that of `CCOC(=O)C(CC)Sc1ncnc2c1nnn2-c1ccc(F)cc1` (stereo not drawn), 7.22%; in that of `O=c1cc(Cn2nnc(-c3ccc(Cl)cc3)n2)nc2sccn12`, 18.2%. For the molecule `Cc1ccc(-c2cc(C(F)(F)F)n3nc(C(=O)N4CCCC4)cc3n2)cc1`, the inhibition is -2.27%. With `COc1ccc(C2CC(c3ccccc3)Nc3ncnn32)cc1` (stereo not drawn), the inhibition was 20.2%. To `CCC(=O)Nc1nc(OC)cc(OC)n1` belongs -4.97%.

For `COc1ccc(N2CCN(CCNC(=O)CCN3C(=O)COc4ccccc43)CC2)cc1`, the inhibition was 104% (active). `O=C(CCN1C(=O)COc2ccccc21)NCCCN1CCN(c2ccc(F)cc2)CC1`: the inhibition was 5.08%.
